# Only some compounds are listed: those with a hit (about 31% of all), similar ones and a draw of the others.
# CYP2C19 act: increases human CYP2C19 enzyme activity; recombinant CYP2C19, luciferin-H EGE luminescence; hits give high values; 0 = fully inhibited enzyme, 1 = untreated enzyme; activation factor at 5 µM; 96,000 tested, under 10 active; AID 1025;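 active = activation factor of at least 2 at 5 µM in the primary screen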
# Target sequence (P33261 whole entry, looked up): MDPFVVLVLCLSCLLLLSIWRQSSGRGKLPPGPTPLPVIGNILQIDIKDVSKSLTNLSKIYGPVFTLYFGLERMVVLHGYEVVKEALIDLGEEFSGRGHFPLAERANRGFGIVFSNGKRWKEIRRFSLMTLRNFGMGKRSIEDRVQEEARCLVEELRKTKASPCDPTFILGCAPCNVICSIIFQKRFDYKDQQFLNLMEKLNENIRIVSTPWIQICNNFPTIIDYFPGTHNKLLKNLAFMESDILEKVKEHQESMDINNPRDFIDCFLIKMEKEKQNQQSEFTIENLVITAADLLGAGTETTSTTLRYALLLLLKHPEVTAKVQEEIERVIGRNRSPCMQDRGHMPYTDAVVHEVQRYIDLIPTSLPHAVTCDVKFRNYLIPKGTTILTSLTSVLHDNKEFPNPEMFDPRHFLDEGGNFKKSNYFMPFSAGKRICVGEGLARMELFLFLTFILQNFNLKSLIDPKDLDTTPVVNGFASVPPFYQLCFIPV
# CYP2C19 inh: blocks human cytochrome P450 2C19; CYP2C19 Supersomes, luciferin-H EGE luminescence, 30 min; inhibition, % at 5 µM; hit rate 21% among 96,000; AID 778; P33261;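 active = CYP2C19 inhibition above a set limit at 5 µM in the primary screen, cut at about 50% in these data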
# CYP2C9 inhib: blocks human cytochrome P450 2C9; hit rate 20% among 96,000; AID 777; CYP2C9 Supersomes, luciferin-H conversion, luminescence; inhibition, % at 5 µM;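 active = blocking of liver enzyme CYP2C9 beyond about 50% at 5 µM, limit read from the data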
# CYP2C9 activ: activators of human CYP2C9; P11712; recombinant CYP2C9, luciferin-H conversion, luminescence; hits give high values; factor 1 = untreated enzyme, 0 = blocked; activation factor at 5 µM; hit rate 1.4% among 96,000; AID 1024;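 active = activation factor of 2 or more for CYP2C9 at a 5 µM dose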
# PLAP act: activates human placental alkaline phosphatase; purified PLAP enzyme, luminescent substrate read-out; hits give high values; activation fold at 20 µM; hit rate 1.2% among 96,000; AID 696; in the data active = activation fold above about 2
# Numbers stand for hits; i = inactive; ! = a repeat was not active.
SMILES,CYP2C19 act,CYP2C19 inh,CYP2C9 inhib,CYP2C9 activ,PLAP act
Clc1ccc(OCCn2ccnc2)c2ccccc12,i,97,91,i,i
Cc1cc(=O)[nH]c(SCc2cc(=O)n3nc(C)sc3n2)n1,i,i,i,i,i
COC(=O)CSc1nc2ccccc2c(=O)n1C,i,i,i,i,i
CC(=O)N1CCN(c2nc(C)nc3sc4c(c23)CCC(C)C4)CC1 (configuration not stated),i,83,86,i,i
Cn1nnnc1SCc1nnc(-c2ccc(Cl)cc2)o1,i,77.6,i,i,i
CCOc1ccc(OCC)c(NC(=O)C2COc3ccccc3O2)c1 (configuration not stated),i,i,i,i,i
CCOC(=O)C1CCCN(C(=O)Cc2ccc(C)cc2)C1 (configuration not stated),i,i,i,i,i
CN(C)CCNc1oc(-c2cccc(Cl)c2)nc1C#N,i,i,i,i,i
CCOc1cc(C(=O)Nc2cc(=O)n(C)c(=O)n2C)cc(OCC)c1OCC,i,i,i,i,i
CCOC(=O)N1CCC(NC(=O)C2CCCCN2S(=O)(=O)c2ccc(F)cc2)CC1 (configuration not stated),i,i,i,i,i
N#CCCN(Cc1ccccc1)C(=S)NC(=O)c1ccccc1,i,i,92.7,i,i
CC(C)(C)c1cc(NC(=O)COC(=O)C2CC2)n(-c2ccccc2)n1,i,56,i,i,i
CC1(C(=O)CSc2n[nH]c(-c3ccccc3Cl)n2)CCC(=O)O1 (configuration not stated),i,i,i,i,i
CC(C)C(NC(=O)c1cccs1)C(=O)NC1=NCCS1 (configuration not stated),i,54,i,i,i
CCc1nnc(NC(=O)c2ccc(S(=O)(=O)N3CCCc4ccccc43)cc2)o1,i,i,62,i,2.1
COCc1nnc(NC(=O)CC(c2ccccc2)c2ccccc2)s1,i,i,i,i,i
COc1ccc(OC(=O)c2ccc3nsnc3c2)cc1,i,i,i,i,i
C=C(C)c1cccc(C(C)(C)NC(=O)N2CCOCC2)c1,i,56,i,i,i
COC(=O)COc1cccc(NS(=O)(=O)c2ccc(NC(C)=O)cc2)c1,i,i,i,i,i
CCCc1cc(=O)oc2cc(OCC(=O)OC)cc(OCC(=O)OC)c12,i,i,61,i,i
CCSC(=O)N(CC)CC(=O)Nc1c(CC)cccc1CC,i,i,i,i,i
COC(=O)COc1ccc(S(=O)(=O)N2CCN(c3ccc(F)cc3)CC2)cc1,i,i,i,i,i
COC(=O)/C(=C/Nc1cccc2ccccc12)[N+](=O)[O-],i,55,i,i,i
CCOC(=O)C1C(=O)C=C(c2ccc([N+](=O)[O-])cc2)CC1c1ccccc1 (configuration not stated),i,76,75,i,i
Cc1nn(CC(=O)Nc2ccccn2)c(C)c1[N+](=O)[O-],i,i,i,i,i
SMILES,CYP2C19 act,CYP2C19 inh,CYP2C9 inhib,CYP2C9 activ,PLAP act
Cc1ccc(CNc2cc(-c3nn4c(C)nnc4s3)ccc2C)s1,i,i,54.0,i,i
COc1ccc(NC(=O)c2ccco2)cc1NC(=O)c1cccs1,i,57,55,i,i
Cc1ccc(C)c(NC(=O)c2sc(Cl)nc2-c2ccccc2)c1,i,i,i,i,i
Cc1cccc(C(CC(=O)O)n2cccc2)c1 (configuration not stated),i,i,76,i,i
CCOc1ccccc1/C=N/NC(=O)c1ccc(Cn2cc([N+](=O)[O-])cn2)o1,i,i,i,i,i
COc1ccc(C2c3c(oc4ccccc4c3=O)C(=O)N2Cc2ccncc2)cc1 (configuration not stated),i,i,59,i,i
CCC1CCCCN1CCCn1c(=S)[nH]c2ccccc2c1=O (configuration not stated),i,i,i,i,i
O=C(Nc1cccc(Cl)c1Cl)c1ccncc1,i,89.8,68.6,i,i
COc1cccc(NC(=O)Cn2c(=O)n(CCCC(=O)NCc3ccco3)c(=O)c3ccccc32)c1,i,i,i,i,i
Cc1ccccc1NC(=O)Cn1nc(-c2ccccc2)nc1-c1ccccc1,i,i,56,i,i
COc1ccc(OC)c(C(=O)Cn2nnc3ccccc3c2=O)c1,i,i,i,i,i
COC(=O)Cn1nc(-c2ccccc2)n(-c2ccccc2)c1=S,i,i,i,i,i
CCOC(=O)N1CCC(NC(=O)CC(NS(=O)(=O)c2ccc(C)cc2)c2ccco2)CC1 (configuration not stated),i,i,59,i,i
C=CCn1c(-c2cccnc2Cl)nc2cc(Cl)c(Cl)cc21,i,i,57,i,i
O=C1c2ccccc2C(=O)N1CCCCN(C(=O)c1ccc([N+](=O)[O-])cc1)c1ccc(Cl)cc1,i,i,54,i,i
CC1(C)NC(=O)N(CCOCCOc2cccc(Oc3ccccc3)c2)C1=O,i,96,84,i,i
COC(=O)c1ccc(C)c(N(CCO)CCO)c1,i,i,i,i,i
Cn1c(-c2ccc3c(c2)OCO3)cnc1NCc1ccc(Cl)cc1,i,66,99,i,i
CCCCSc1nnc(-c2c[nH]c3ccccc23)n1C,i,56.2,i,i,i
C[N+]1(CCCCCCC(=O)/C=N/O)CCCCCC1,i,i,i,i,i
CC1CCc2nc(NC(=O)CN3CCN(c4ccccc4)CC3)sc2C1 (configuration not stated),i,i,i,i,i
CC1(C)Cc2ccccc2C(NNC(=O)c2ccncc2)=N1,i,i,i,i,i
Cc1ccc(C)c(CSc2nnc([C@@H](N)C(C)C)o2)c1,i,100,i,i,i
O=C(Cn1cnc2c(cnn2-c2ccc(F)cc2)c1=O)OCc1ccccc1,i,i,i,i,i
O=C1CCCCC1C(Nc1ccc(Br)cc1)c1ccccc1 (configuration not stated),i,i,62,i,i
SMILES,CYP2C19 act,CYP2C19 inh,CYP2C9 inhib,CYP2C9 activ,PLAP act
COC(=O)C1=C(C)N(c2ccc(F)c(Cl)c2)C(=O)C1,i,i,52,i,i
COC(=O)CN1C(=O)C(O)(CC(=O)c2ccc(C)cc2)c2ccccc21 (configuration not stated),i,62,i,i,i
COc1ccc(-n2nnnc2SCC(=O)Nc2nc3c(s2)CCCC3)cc1,i,i,i,i,i
CCOc1ccc(-c2[nH]nc3c2C(c2ccc(O)cc2)C(C#N)=C(N)O3)cc1 (configuration not stated),i,i,i,i,i
CC1CCOC2(O1)C(=O)N(CN1CCN(c3ccccc3F)CC1)c1ccccc12 (configuration not stated),i,i,i,i,i
COc1ccc(S(=O)(=O)N(CC(=O)NC2CC2)C2CCCCC2)cc1Cl,i,59,72,i,i
Cc1ccccc1OCC(=O)Nc1cccc(NC(=O)c2ccco2)c1,i,72,i,i,i
CCc1ccc(OCCNC(=O)c2cccs2)cc1,i,i,74,i,i
CN(C)c1ccc(NC(=O)CN2CCC(N3CCCCC3)CC2)cc1,i,i,i,i,i

# Screening data (PubChem)
